Source: PubChem BioAssay (National Center for Advancing Translational Sciences (NCATS))
BRCA1 expr act = BRCA1 expression activation; MCF7-BRCA1-FFLuc reporter, luminescence, 48 h; response scale: scaled: vehicle 0%, 10 µM genistein 100%; 380,000 compounds, 1.1% hits; Potency, µM (doses to about 46.1 µM), most hits filed as activators; AID 624202; note: nearly all actives have a fitted effect of over 80% in size
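MCF7-BRCA1-FFLuc cells, 2000/well in phenol-red-free MEM, attached 2 h then treated 48 h at 37 C. Luciferase luminescence read 15 min after reagent; normalized to genistein maximum activation (10microM) and DMSO, concentration-response fitted.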
DRD3 antagonist = D3 dopamine receptor (human) antagonism; max response, negative = inhibition, %; 360,000 compounds, 2.5% hits; D3R cells, DiscoveRx beta-arrestin luminescence, antagonist mode; stronger effect = lower value; in the data active = max response below about -50%; inconclusive = no clear call, values can overlap the other calls
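Cells expressing the human receptor were seeded at 1500 cells/well, incubated overnight at 37 degrees C in 5% CO2, then exposed to library compounds with dopamine controls for 90 minutes at 37 degrees C before luminescent detection.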
RGS4 inhibitor = inhibitors of human regulator of G protein signaling 4; P49798; Transcreener GDP fluorescence polarization, RGS4-accelerated GTP hydrolysis; 390,000 compounds, 0.039% hits; Potency, µM (highest dose often 114 µM), actives largely listed as inhibitors; note: nearly all actives have a fitted effect of over 75% in size
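MLSMR compounds (23 nl, pin-transferred) preincubated 10 min at room temperature with a 500nM (2x) first reagent, then RGS4 at 900nM (2x) plus Transcreener GDP mix added; fluorescence polarization (620/688 nm) read before and after 90 min at 30 °C.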
PTHR1 ag = agonists of human PTHR1 parathyroid hormone receptor; Q03431; HEK293 GP2 PTHR1 cells, GloSensor cAMP luminescence, 1 h; Potency, µM (doses to about 115 µM), usual class: activators; 410,000 compounds, 0.075% hits; note: nearly all actives have a fitted effect of over 55% in size
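HEK-293-derived GP2 cells expressing PTHR1 and a GloSensor cAMP reporter, 3,000/well, plated overnight, given luciferin plus IBMX (each 0.5 mM as added) for 1 h at 37 °C, then compound for 1 h at 37 °C. Luminescence was read after 15 min at room temperature.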
D3 ag = agonists of human D3 dopamine receptor; D3R DiscoveRx beta-arrestin cells, luminescence, 90 min; max activation, %; 410,000 compounds, 0.58% hits; AID 652048; in the data active = max activation above about 30%
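Agonist mode: compounds and dopamine controls were applied to plated cells for 90 min at 37 degrees C after an overnight attachment at 1500 cells/well. Luminescent read-out followed 30 - 60 minutes at room temperature with DiscoveRx detection reagent.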
B2AR arrestin = agonists driving beta-arrestin recruitment to human beta2-adrenergic receptor | P07550 | beta-arrestin recruitment to beta2AR, cell-based reporter | Potency, µM (top dose mostly 46.1 µM), most hits filed as activators | 330,000 compounds, 0.02% hits | AID 492947; note: nearly all actives have a fitted effect of over 65% in size
Target sequence (P07550 whole entry, looked up): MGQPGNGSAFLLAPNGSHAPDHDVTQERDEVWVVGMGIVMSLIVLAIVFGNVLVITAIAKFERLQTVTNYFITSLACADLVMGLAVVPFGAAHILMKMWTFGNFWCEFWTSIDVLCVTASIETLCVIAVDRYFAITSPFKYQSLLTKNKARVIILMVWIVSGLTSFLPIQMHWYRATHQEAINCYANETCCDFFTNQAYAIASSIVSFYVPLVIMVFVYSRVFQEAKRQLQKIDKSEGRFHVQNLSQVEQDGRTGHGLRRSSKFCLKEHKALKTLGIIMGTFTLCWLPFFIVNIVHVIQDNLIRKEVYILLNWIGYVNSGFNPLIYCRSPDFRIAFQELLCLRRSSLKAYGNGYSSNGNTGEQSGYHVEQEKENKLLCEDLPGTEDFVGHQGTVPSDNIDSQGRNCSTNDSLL
Large screens that a line does not name were inactive. An excerpt weighted towards active compounds, which were near 3.7% of everything screened. Unless noted, calls come from the whole dose curve; as a rule, active = well fitted curve in the direction sought with a large enough effect; inconclusive = small, poorly fitted or top-dose-only effect, or another doubt; inactive = no such curve, though single readings can be large; an effect the other way counts as inactive or inconclusive.

CCN(CC)CCNc1nc(SC)nc2sc3c(c12)CCN(C)C3	none
O=C(O)CCC(=O)N1CC=C(c2ccccc2)CC1	DRD3 antagonist inconclusive
CCN1CCN(C(=O)c2ccc3c(=O)n(Cc4ccccc4OC)c(=S)[nH]c3c2)CC1	DRD3 antagonist -50.1
CN1CCCC1CCNc1ccc2oc3ccccc3c(=O)c2c1 (stereo unspecified)	BRCA1 expr act 1.3µM
CC(C)(C)n1ncc2c(=O)n(CC(=O)Nc3ccc(Cl)cc3)cnc21	DRD3 antagonist -54
COc1ccc(OC)c(-c2cc(C3CCN(C(=O)OC(C)(C)C)CC3)[nH]n2)c1	BRCA1 expr act inconclusive, D3 ag 46
COc1ccc(OC)c(NC(=O)c2nc(-c3ccccc3)oc2C)c1	none
Cn1c(C(=O)NCCN2CCOCC2)cc2sccc21	DRD3 antagonist -63
Cc1cc(N)ccc1-n1c(C)ccc1C	none
O=[N+]([O-])c1ccc(Cl)c(NC2=NCCCCC2)c1	none
CCN1CCN(CC(=O)N2N=C(c3cccs3)CC2c2ccc(OC)c(OC)c2)C(=O)C1=O (stereo unspecified)	none
O=C(c1ccccc1)C1CCN(C(=O)c2ccco2)CC1	none
Cc1cc(N)ccc1N1CCCC1	DRD3 antagonist -55, RGS4 inhibitor inconclusive
O=C1c2ccccc2S(=O)(=O)c2cc(C(=O)N3CCN(c4ccccc4)CC3)ccc21	none (no result: B2AR arrestin)
Cc1occc1-c1nnc(SCC(=O)Nc2ccccc2-c2ccccc2)n1C	DRD3 antagonist -57.2
COc1ccc(C(CNC(=O)c2ccc(S(=O)(=O)N3CCCC3)cc2)N(C)C)cc1OC (stereo unspecified)	none
O=C(CCN1CCOCC1)Nc1ccccc1	none
CCN1CCCC1CNC(=O)c1cc2ccc(OC)cc2[nH]1 (stereo unspecified)	none
CSCCC(NC(=O)c1ccccc1)C(=O)NCCc1ccc2c(c1)OCCO2 (stereo unspecified)	none
COc1cccc2c1C(=O)C=C(C)C2=O	none
FC(F)(F)c1cc(-c2cccs2)nc(N2CCOCC2)n1	DRD3 antagonist -58
OC(CN1CCCCC1)c1cc(-c2ccccc2)on1 (stereo unspecified)	none (no result: BRCA1 expr act, DRD3 antagonist, RGS4 inhibitor, PTHR1 ag, B2AR arrestin)
O=C(NCCN1CCN(c2ccccc2)CC1)c1cccc(Cl)c1	DRD3 antagonist -56
CC[C@@]12C(=O)N(c3ccc(OC)cc3)C(=O)N1[C@H](c1ccc(Cl)cc1)[C@@H]1C(=O)N(C3CCCCC3)C(=O)[C@@H]12	DRD3 antagonist -57
COCCNc1nc(SC)nc2sc3c(c12)CCN(C)C3	none
CCn1ccc2cc(S(=O)(=O)N3CCCN(C(=O)Nc4cccc(SC)c4)CC3)ccc21	none (no result: DRD3 antagonist, B2AR arrestin)
O=C(N[C@@H](Cc1ccc(O)cc1)C(=O)O)c1ccc(C(F)(F)F)cc1	D3 ag 44
O=S(=O)(c1cnc(Cl)c(Br)c1)N1CCc2ccccc21	DRD3 antagonist -53.3
CCc1cc2ccc(C)cc2nc1SCC(=O)c1ccc(NC(C)=O)cc1	none
Cc1ccc(NCc2nnc(SCCN3CCCCC3)n2CC2CCCO2)cc1Cl (stereo unspecified)	DRD3 antagonist -51
CCOC(=O)/C(C#N)=C(C)/C=C1\Sc2ccccc2N1CC	BRCA1 expr act 3.2µM
Cc1nc(N2CCOCC2)c2c(C(=O)N3CCN(c4ccc(Cl)cc4)CC3)c(C)oc2n1	none (no result: BRCA1 expr act, DRD3 antagonist, B2AR arrestin)
Nc1nc(CSc2ncccn2)nc(Nc2ccccc2)n1	BRCA1 expr act 3.98µM
Cc1cccc(/C=N\Nc2nnc(-c3ccccc3)c(=O)[nH]2)c1	none
O=c1c2ccccc2nc(-c2ccco2)n1Cc1ccccc1	BRCA1 expr act 7.9µM (no result: B2AR arrestin)
COc1ccc(-c2nnc(SCC(=O)N3CCc4ccccc43)o2)cc1OC	none (no result: BRCA1 expr act, DRD3 antagonist, B2AR arrestin)
Cc1ccc(S(=O)(=O)N2CCN(c3ccccc3)CC2)cc1C(N)=O	D3 ag 34
